# NS1 inh: qHTS Assay for Inhibitors of Influenza NS1 Protein Function. Potency, µM (doses to about 46.1 µM), for inactives: at the top dose activity, positive = more growth. 270,000 compounds, 0.4% hits. AID 2326, 2010; note: potency is the fitted concentration of half-maximal effect; actives are rising curves; nearly all actives have a fitted effect of over 50% in size
#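 OD600 was taken as the measure of yeast growth restored by compound in an NS1-expressing S. cerevisiae strain. Cells had been washed out of glucose medium and diluted 1:100 into galactose -URA medium, pH 6.0.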
# SARS PLpro yeast: qHTS of Yeast-based Assay for SARS-CoV PLP. 330,000 compounds, 0.19% hits. S. cerevisiae expressing SARS-CoV PLpro, growth rescue. Potency, µM (series often up to 32.9 µM), without a hit: at the highest dose activity, positive = growth rescue, actives largely listed as activators. AID 485353, 2010; note: potency is the fitted concentration of half-maximal effect; 0% is about no effect; nearly all actives have a fitted effect of over 55% in size
# CHX counter: Cycloheximide Counterscreen for Small Molecule Inhibitors of Shiga Toxin | cell reporter, cycloheximide protein synthesis inhibition counterscreen | max response, % | 300,000 compounds, 12% hits | AID 2314, 2010; in the data active = max response mostly above about 13%, no sharp cut-off; inactive = mostly below about 14%; note: read at 38.3 µM for the half of the compounds with a filed dose; 0% is about no effect
# Shiga toxin inh: A qHTS for Small Molecule Inhibitors of Shiga Toxin; inhibition, % at 38.7 µM; Vero cells, Shiga toxin protein synthesis inhibition reporter; 290,000 compounds, 9.2% hits; in the data active = inhibition mostly above about 28%, no sharp cut-off; inactive = mostly below about 43%; note: 0% is about no effect
# Pf growth 96h: Primary qHTS for delayed death inhibitors of the malarial parasite plastid, 96 hour incubation | AID 504834, 2011 | P. falciparum luciferase reporter growth, 96 h | 320,000 compounds, 6.9% hits | Potency, µM (titrated, usually from 28.7 µM), for the others: at the top dose activity change, negative = inhibition, most hits filed as inhibitors; active = well fitted inhibition curve with a large enough effect; inconclusive = small, poorly fitted or top-dose-only effect, or another doubt; inactive = no such curve, though single readings can be large or run the other way; note: potency is the fitted concentration of half-maximal effect; % is set by controls: 0 for no effect and ±100 for the full control effect
#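 Compounds incubated with erythrocytes infected by luciferase-expressing P. falciparum (2% hematocrit, 0.05% parasitemia final) for 96 hours, 37 C in 5% CO2. Growth inhibition scored as decreased luciferase luminescence.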
# Pf growth 48h: Primary qHTS for delayed death inhibitors of the malarial parasite plastid, 48 hour incubation; AID 504832, 2011; P. falciparum luciferase growth in erythrocytes, 48 h; Potency, µM (series often up to 28.7 µM), for inactives: at the highest dose activity change, negative = inhibition, actives largely listed as inhibitors; 310,000 compounds, 5.9% hits; active = well fitted inhibition curve with a large enough effect; inconclusive = small, poorly fitted or top-dose-only effect, or another doubt; inactive = no such curve, though single readings can be large or run the other way; note: potency is the fitted concentration of half-maximal effect; % is set by controls: 0 for no effect and ±100 for the full control effect
#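 Erythrocytes infected with P. falciparum carrying an integrated firefly luciferase reporter (2% hematocrit, 0.1% parasitemia final) were exposed to compounds in RPMI 1640 with 0.5% Albumax at 37 C, 5% CO2. Growth inhibition was scored as reduced luminescence.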
# * hit, by the source's call; ? = inconclusive; . = no result shown; [ ] = dose if it differs, or a comment. Hits are enriched below; roughly 21% of the tested compounds scored in any of these assays. Unless noted, calls come from the whole dose curve.
SMILES,NS1 inh,SARS PLpro yeast,CHX counter,Shiga toxin inh,Pf growth 96h,Pf growth 48h
COCc1c(C(=O)OCC(=O)NCc2ccco2)oc2ccccc12,.,1.4%,.,.,.,.
Cc1ccc(NC(=O)c2cc3ccccc3o2)cc1Cl,-57.3%,-3.5%,46.9*,110.8*,?,103.2%
O=C(Nc1ccc(N2CCN(c3ncccc3C(F)(F)F)CC2)nc1)c1cccs1,-55.3%,-4.9%,9.3,40.9,2.33µM*,0.37µM*
CN(C(=O)c1ccccc1C(=O)OCC(=O)Nc1ccc(OC(F)F)cc1)c1ccccc1,.,-7.7%,.,.,?,?
c1ccc(CSc2nnc(-c3ccncc3)o2)cc1,-5.5%[9.22 µM],-11.9%,34.9*,84.9*,-0.2%,95.4%
Cc1ccc(-n2nc3ccc(NC(=O)C(C)C)cc3n2)cc1,-1.5%,-1.4%,54.2*,118.8*,3.5%,107.3%
COc1cccc(/C(O)=C/c2nc3ccc(C(=O)NCCc4ccc(Cl)cc4)cc3[nH]c2=O)c1,17.6%,-21.3%,2.4,-3.1,85.3%,10.2%
Cc1csc(SCC(=O)c2ccc(S(=O)(=O)N3CCOCC3)cc2)n1,0.3%,3.7%,-4.4,27.5,10.4µM*,?
COc1ccc(NC(=O)NC2CCCCCCC2)c(OC)c1,-14.0%,1.3%,30.3*,45.0*,?,-2.9%
O=[N+]([O-])c1cccc(NC(=S)N2CCc3ccccc3C2)c1,.,-0.7%,58.7*,79.2*,16.9%,2.0%
COc1ccc(CCNC(=O)/C=C/c2ccc(S(=O)(=O)N3CCOCC3)cc2)cc1,.,-2.1%,.,.,?,-17.0%
Cc1c(N=Cc2nc3ccccc3[nH]2)c(=O)n(-c2ccccc2)n1C,-14.0%,4.3%,46.4*,89.7*,6.9%,25.6%
Cc1nc(N)sc1-c1csc(Nc2ncccn2)n1,.,-0.6%,44.3*,42.1*,34.5%,100.2%
CCc1ccccc1NC(=O)CSc1nc2n[nH]c(C)c2c(=N)n1-c1cccc(OC)c1,1.5%,18.2%,0.7,5.9,.,13.1µM*
COc1ccc(OCc2cc(C(=O)N(C)CCC3CCOCC3)no2)c(Cl)c1,-24.4%,-4.3%,31.6*,60.4*,?,2.8%
Cc1ccc(S(=O)(=O)N(C)c2ccc(OCC(=O)Nc3nc4ccccc4s3)cc2)cc1,2.9%,9.2%,12.8,0.7,3.29µM*,4.65µM*
O=C(Nc1nnc(Cc2ccccc2)s1)c1cccs1,-12.0%,-5.9%,24.9*,40.5,19.7%,39.8%
COc1ccc(NC(=O)N2CCCC2C(=O)Nc2ccc(C)cc2C)cc1 (stereo not given),-12.7%,1.7%,-6.4,-5.6,5.7%,0.5%
CC(CN1CCCCC1)C(=O)NNC(=O)C12CC3CC(CC(C3)C1)C2 (stereo not given),.,1.8%,15.0,-8.3,11.7µM*,29.5%
COc1ccc(NC(=O)CN(C)CC(=O)NCc2ccc(C)cc2)cc1,.,6.4%,.,.,6.6%,-22.0%
c1ccc(-c2noc(-c3cccc4ccccc34)n2)nc1,-121.1%,-8.5%,42.6*,40.6*,14.0%,275.0%
COc1cc(C(C(=O)NC(C)(C)C)N(Cc2ccccc2)C(=O)c2cnccn2)cc(OC)c1OC (stereo not given),-0.7%,-4.2%,-1.9,-16.8,?,0.0%
Cc1ccc(CCNC(=O)CN(c2ccc(C)cc2)S(=O)(=O)c2c(C)noc2C)cc1,11.1%,2.1%,-11.5,-11.2,?,-13.7%
O=C(NC1CC2CCCC(C1)N2C(=O)Nc1ccccc1)C1CC1 (stereo not given),2.0%,-1.9%,-5.3,-6.3,5.3%,5.0%
Oc1c(Br)cc(Br)cc1C=Nc1cccnc1,-68.4%,-2.3%,6.6,-4.6,90.3%,?
SMILES,NS1 inh,SARS PLpro yeast,CHX counter,Shiga toxin inh,Pf growth 96h,Pf growth 48h
CN(C)c1ccc(S(=O)(=O)N2CCCCC2)cc1NC(=O)C1=NN(c2ccccc2)C(=O)CC1,-6.0%,?,-0.7,-11.6,5.86µM*,-18.8%
Cc1sc2c(c1C)CN(C(C)(C)C)CN2C(=O)c1ccccc1,-10.1%,-7.2%,38.4*,91.0*,10.6%,.
Cc1ccc(NC(=O)CNC(=O)Cc2cccc3ccccc23)c(O)c1,.,-8.1%,.,.,31.8%,-20.4%
COc1ccc(C(=S)N2CCOCC2)cc1OS(=O)(=O)c1ccccc1[N+](=O)[O-],-10.9%,-2.9%,28.0*,45.7,?,0.0%
Cc1nnc(SCC(=O)NCc2ccc3c(c2)OCO3)[nH]c1=O,-12.9%,-5.0%,-0.8,5.8,0.262µM*,37.4%
Cc1nc2ccccc2c(C)c1CC(=O)OC(C)C(=O)NC1(C#N)CCCCC1 (stereo not given),.,-2.5%,.,.,?,?
Cc1nn(C)c(C(=O)Nc2cccc(CN3CCOCC3)c2)c1Br,3.6%,-2.2%,-2.4,-4.1,-22.1%,-13.7%
CC1(C)C(c2ccco2)=[N+]([O-])C2(CCCCC2=O)N1O (stereo not given),-0.6%,23.5%,0.7,9.8,-5.3%,-14.5%
Nc1nnc(CC(=O)N/N=C/c2cccc([N+](=O)[O-])c2)s1,-1.5%,5.9%,-4.6,-12.7,4.9%,31.5%
CCOc1ccc(N(CC(=O)O)S(=O)(=O)c2cccnc2)cc1,2.1%,2.9%,-8.7,-12.6,14.7µM*,.
NNC(=O)c1ccc(OCC2CC(c3ccc(Cl)cc3)=NO2)cc1 (stereo not given),12.2%,-0.6%,21.8*,40.3*,?,8.28µM*
O=C(OCC1CC(c2ccccc2Cl)=NO1)c1ccc(Br)cc1 (stereo not given),-5.9%,-25.5%,19.9*,39.9,34.9%,19.6%
O=C(Nc1cccc([N+](=O)[O-])c1)c1cccc(C(=O)Nc2cccc([N+](=O)[O-])c2)c1,5.6%,2.4%,-4.5,-3.1,?,2.94µM*
O=C1CN(C(=O)COC(=O)c2ccc(Cl)cc2)c2ccccc2N1,.,0.6%,.,.,0.2%,0.3%
CCCC(=O)Nc1ccc(N2CCOCC2)cc1,1.6%,-1.0%,9.0,2.0,-0.3%,21.8%
COc1ccc(C)cc1NC(=O)CCNC(=O)Cn1ccc2ccccc2c1=O,-4.2%,-0.9%,-3.2,-6.2,?,19.4%
CCCc1cc(=O)[nH]c(SCC(=O)NCc2ccc3c(c2)OCO3)n1,21.0%,-1.6%,-3.7,6.6,11.7µM*,3.6%
Cc1nc(NC(=O)/C=C/c2ccccc2)n[nH]1,-31.8%,-50.2%,15.5*,22.1,?,?
COc1cccc(-c2cc(C(=O)Nc3cccnc3Cl)no2)c1,-13.5%,-1.2%,10.4,10.2,21.9%,29.4%
Cc1csc(NC(=O)Cc2ccccc2Cl)n1,19.2%,?,39.8*,110.3*,160.0%,45.6%
Cc1c(NC(=O)COC(=O)c2ncc(Cl)c(Cl)c2Cl)c(=O)n(-c2ccccc2)n1C,.,-1.5%,.,.,21.7%,6.1%
COc1cc(C(=O)NCCC(=O)NC2CCCCCCC2)cc(OC)c1OC,1.0%,-3.2%,-2.5,-5.9,-10.0%,?
Cc1ccc(NC(=O)/C(=C/c2cccc(Br)c2)NC(=O)c2ccco2)cc1,2.2%,7.1%,-4.1,2.1,-11.7%,-4.1%

# High-throughput results from PubChem BioAssay.
